Screening results: PubChem BioAssay, several laboratories
The list is not random: actives were taken first. Their share in the collection is about 4.2%.
esBAF inh: blocks esBAF chromatin remodeling in mouse ES cells | 350,000 tested, 2% active | reporter increase, % at 12.5 µM | Bmi1-luciferase knock-in reporter, 24 h; 100% = twice the neutral-well signal; in the data active means activation above about 40%;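 further: a rise in the Bmi1 reporter signal indicates esBAF inhibition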
hgDAF12 agonist: agonists of H. glycines DAF-12 nuclear receptor. HEK293 GAL4-hgDAF12 UAS-luciferase reporter, agonist luminescence; normalized to butyrate control. activation, % at 6.8 µM. 370,000 tested, 1.8% active. AID 687014;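 active means activation above a cutoff set at the mean of all screened compounds plus 3 SD, cut at about 10% in these data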
Wnt bcat act: activators of Wnt/beta-catenin signaling; activation, % at 9.35 µM; AID 743398; 300,000 tested, 1.2% active; Wnt/beta-catenin reporter cell assay, activator, plate reader; in the data active means activation above about 30%, passing the limit was not always enough
ssDAF-12 act: activates DAF-12 receptor from parasite S. stercoralis. activation, % at 6.8 µM. HEK293 ssDAF-12/GRIP1 lit1-tk-luc reporter, luminescence; % of 3 µM dafachronic acid response. 370,000 tested, 1% active;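 active means activation above the mean over all tested compounds plus 3 SD, cut at about 0.9% in these data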
hcDAF-12 act: H. contortus DAF-12 activation, primary screen; 370,000 tested, 1.4% active; HEK293 hcDAF-12 lit1-tk-luc reporter, luminescence; 0% DMSO, 100% Δ7-dafachronic acid; activation, % at 6.8 µM;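 active means activation above the mean of all tested compounds plus 3 SD, cut at about 5.5% in these data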
DAX1 inh: DAX1 (NR0B1) inhibition, primary screen | HEK293T StAR-luciferase reporter, SF-1/DAX-1 repression relief | inhibition, % at 6.8 µM | 370,000 tested, 1.1% active | AID 652010;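 active means inhibition above the mean over all tested compounds plus 3 SD, cut at about 3.6% in these data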;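 further: higher inhibition means more luminescence from relief of DAX-1 repression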
DAX1 conf: confirmation of human DAX1 (NR0B1) inhibitors; 2,400 tested, 87% active; HEK293T StAR-promoter luciferase reporter, SF-1/DAX-1 repression; AID 652134; inhibition, % at 6.8 µM; shares compounds with DAX1 inh;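 active means inhibition above the average of every tested compound plus 3 SD, cut at about 3.8% in these data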;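 further: active compounds raise luminescence by relieving repression of the StAR reporter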
SF1 AF2mut Luc: nonselective inhibitor or artifact in SF-1 mutant DAX1 counter-screen. 2,400 tested, 78% active. AID 652136. inhibition, % at 6.8 µM. HEK293 StAR-luciferase, SF-1 AF2 mutant, luminescence. shares compounds with DAX1 inh;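 active means inhibition above the mean of all tested compounds plus 3 SD, cut at about 3% in these data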
LXR ag: counter-screen for hcDAF-12 agonists: agonists of human LXR-beta; activation, % at 6.8 µM; 3,400 tested, under 10 active; shares compounds with hcDAF-12 act; HEK293 Gal4-LXR tk-luc reporter, luminescence, 24 h; normalized: DMSO 0%, positive control 100%;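 active means mean percent activation of the reporter above a cutoff set as the average over tested compounds plus their standard deviation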
Target sequence (P55055 whole entry, looked up, the tested form may be a part): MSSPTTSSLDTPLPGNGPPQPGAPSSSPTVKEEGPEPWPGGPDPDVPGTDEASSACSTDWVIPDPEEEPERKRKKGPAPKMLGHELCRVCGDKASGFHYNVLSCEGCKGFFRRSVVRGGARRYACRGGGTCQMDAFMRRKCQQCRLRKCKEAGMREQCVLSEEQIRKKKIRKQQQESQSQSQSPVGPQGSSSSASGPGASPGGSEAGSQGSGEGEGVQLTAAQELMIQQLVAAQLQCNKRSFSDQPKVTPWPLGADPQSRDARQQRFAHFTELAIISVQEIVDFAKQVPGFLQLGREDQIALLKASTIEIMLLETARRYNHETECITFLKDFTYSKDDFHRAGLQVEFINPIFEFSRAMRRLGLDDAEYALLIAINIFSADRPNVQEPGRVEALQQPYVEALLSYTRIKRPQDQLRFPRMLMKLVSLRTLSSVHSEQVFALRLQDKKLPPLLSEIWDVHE
hcDAF12 ag: confirmation of H. contortus DAF-12 agonists. shares compounds with hcDAF-12 act. HEK293 hcDAF-12 lit1-tk-luc reporter, luminescence; % of Δ7-dafachronic acid response. activation, % at 6.8 µM. 3,400 tested, 61% active. AID 743032;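 active means mean activation across triplicate tests above the threshold derived from the earlier primary screen, cut at about 5.5% in these data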
hgDAF12 conf: hgDAF-12 agonism, confirmation assay. shares compounds with hgDAF12 agonist. HEK293 GAL4-hgDAF12 luciferase reporter, agonist mode; percent of butyrate response. activation, % at 6.8 µM. 3,300 tested, 80% active. AID 743050;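 active means mean activation over triplicate wells above the hit cutoff derived from the earlier primary screen, cut at about 11% in these data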
LXRb DAF12 ctr: LXR-beta agonism as DAF-12 counter-screen; shares compounds with hgDAF12 agonist; 3,300 tested, under 10 active; activation, % at 6.8 µM; HEK293 Gal4-LXR luciferase reporter, 24 h; AID 743051;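 active means mean activation of the triplicate above a set limit carried over from the primary screen, none filed active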
Each line names hits and unclear results; the compound was inactive in the other large screens (follow-up assays come after a bar, where shown); ! = not active in a repeat.

COC(=O)c1[nH]c2ccc(C)cc2c1NC(=O)NC1CCCCC1	none (no result: esBAF inh, Wnt bcat act)
O=C1Nc2ccccc2N(C(=O)c2ccc3ccccc3c2)C1c1nc2ccccc2[nH]1 (stereo unspecified)	hgDAF12 agonist 27, ssDAF-12 act 1.8, hcDAF-12 act 6.7, DAX1 inh 13 (no result: esBAF inh) | DAX1 conf inactive | SF1 AF2mut Luc 2.9 | LXR ag inactive | hcDAF12 ag inactive | hgDAF12 conf inactive | LXRb DAF12 ctr inactive
COc1ccc(-c2coc3cc(OC)ccc3c2=O)cc1	hgDAF12 agonist 19, DAX1 inh 5.8 | DAX1 conf 12 | SF1 AF2mut Luc 7.0 | hgDAF12 conf 13 | LXRb DAF12 ctr inactive
Cc1nc(N)[nH]c(=O)c1CCCNc1ccc([N+](=O)[O-])cc1	none
CCCNC(=O)[C@H]1[C@H](CO)[C@H]2Cn3c(cccc3=O)[C@@H]1N2S(=O)(=O)c1ccccc1F	none (no result: hgDAF12 agonist, Wnt bcat act, ssDAF-12 act, hcDAF-12 act, DAX1 inh)
CCCC#Cc1cnc2c(c1)C(=O)N([C@H](C)CO)C[C@H](C)[C@H](CN(C)C(=O)Nc1ccccc1F)O2	none (no result: hgDAF12 agonist, Wnt bcat act, ssDAF-12 act, hcDAF-12 act, DAX1 inh)
O=C(Cn1cnc2ccccc2c1=O)N1CCN(c2ccc(F)cc2)CC1	none
O=C(NC1=NCCS1)c1cccc(OC(F)F)c1	hgDAF12 agonist 16, DAX1 inh 5.0 (no result: esBAF inh) | DAX1 conf 14 | SF1 AF2mut Luc 9.6 | hgDAF12 conf 14 | LXRb DAF12 ctr inactive
C/C(N)=C(/C#N)C(=O)CSc1nnc(-c2ccc(OC(F)F)cc2)o1	esBAF inh 65!, hgDAF12 agonist 20, hcDAF-12 act 6.8!, DAX1 inh 4.8 | DAX1 conf 11 | SF1 AF2mut Luc 8.2 | LXR ag inactive | hcDAF12 ag 7.3 | hgDAF12 conf 14 | LXRb DAF12 ctr inactive
Cc1ccccc1N1C(=O)C2C3C=CC(CC3)C2C1=O (stereo unspecified)	none
Cc1ccc(NC(=O)c2c(C)nc3ccccn23)cc1C	hgDAF12 agonist 14, DAX1 inh 5.8 (no result: esBAF inh) | DAX1 conf 8.9 | SF1 AF2mut Luc 6.1 | hgDAF12 conf 16 | LXRb DAF12 ctr inactive
CCCCn1c(-c2ccco2)n[nH]c1=S	none (no result: esBAF inh)
CC(=O)Nc1ccc(NC(=O)COC(=O)c2ccco2)cc1	none (no result: esBAF inh)
CC1Cc2ccccc2N1C(=O)/C=C/c1cccc(F)c1 (stereo unspecified)	esBAF inh 90, hgDAF12 agonist 16, DAX1 inh 6.1 | DAX1 conf 7.6 | SF1 AF2mut Luc 6.9 | hgDAF12 conf 16 | LXRb DAF12 ctr inactive
O=C(CCCc1ccccn1)c1cccc2ccccc12	hgDAF12 agonist 15, ssDAF-12 act 1.1, hcDAF-12 act 12, DAX1 inh 5.6 | DAX1 conf 13 | SF1 AF2mut Luc 5.7 | LXR ag inactive | hcDAF12 ag 9.6 | hgDAF12 conf 15 | LXRb DAF12 ctr inactive
